# Screening data from PubChem.
# TDP1 block – qHTS Assay for Inhibitors of Tyrosyl-DNA Phosphodiesterase (TDP1); recombinant TDP1, AlphaScreen DNA substrate cleavage; Tyrosyl-DNA phosphodiesterase 1 (Homo sapiens), Q9NUW8; hit rate 0.28% among 350,000; Potency, µM (titrated, usually from 130 µM), usual class: inhibitors; AID 485290, 2010; note: nearly all actives have a fitted effect of over 40% in size
# Target sequence (Q9NUW8 whole entry, looked up): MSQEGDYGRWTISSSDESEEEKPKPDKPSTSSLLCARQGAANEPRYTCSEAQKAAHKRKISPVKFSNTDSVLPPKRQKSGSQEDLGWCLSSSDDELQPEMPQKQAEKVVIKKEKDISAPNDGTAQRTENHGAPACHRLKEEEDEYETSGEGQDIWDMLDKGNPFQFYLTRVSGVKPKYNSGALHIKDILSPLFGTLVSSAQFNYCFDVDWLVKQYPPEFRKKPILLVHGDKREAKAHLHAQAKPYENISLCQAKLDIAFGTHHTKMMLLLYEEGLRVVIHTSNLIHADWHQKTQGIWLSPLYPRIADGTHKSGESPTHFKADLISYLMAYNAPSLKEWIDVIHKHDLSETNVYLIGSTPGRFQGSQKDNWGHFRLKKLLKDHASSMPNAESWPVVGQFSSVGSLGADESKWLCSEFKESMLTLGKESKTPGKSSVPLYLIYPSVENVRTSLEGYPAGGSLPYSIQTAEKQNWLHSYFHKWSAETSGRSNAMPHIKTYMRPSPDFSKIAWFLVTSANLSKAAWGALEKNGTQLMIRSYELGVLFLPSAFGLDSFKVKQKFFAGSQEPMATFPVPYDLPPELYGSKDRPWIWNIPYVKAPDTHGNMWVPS
#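 Tdp1 1 nM final; 15 min RT w/ cpd; substrate 15 nM, 5 min; beads 10 ug/ml, 10 min; AlphaScreen read. Neg ctrl: no enzyme.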
# TDP1 cell noCPT – qHTS for Inhibitors of human tyrosyl-DNA phosphodiesterase 1 (TDP1): qHTS in cells in absence of CPT; hit rate 15% among 420,000; DT40 Tdp1-/- hTDP1 cells, no CPT, ATP luminescence, 48 h; Potency, µM (top dose mostly 46.2 µM), hits mostly inhibitors; note: nearly all actives have a fitted effect of over 55% in size
#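 A cellular qHTS used chicken DT40 cells lacking endogenous Tdp1 but carrying stably transfected human TDP1. Compounds were applied without camptothecin, and cell growth kinetics were judged by ATP-dependent luminescence after ≥48 hr.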
# TGFb inhibitor – qHTS for Inhibitors of TGF-b; HepG2 CAGA-GFP TGF-b/SMAD3 reporter, GFP fluorescence, 18 h; TGF-beta stimulated, 500 pg/mL final; hit rate 1.2% among 410,000; Potency, µM (highest dose often 46.1 µM), hits mostly inhibitors; note: nearly all actives have a fitted effect of over 65% in size
#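 Inhibition was scored as loss of TGF-beta-induced (500 pg/mL final, 18 hours, 37 degrees C) GFP in HEPG2 cells carrying a CAGA-GFP reporter, in DMEM with 1% FBS. Well GFP was summed per cell; Activity was normalised to unstimulated and stimulated DMSO wells, then concentration-response fitting.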
# TDP1 cell CPT – qHTS for Inhibitors of human tyrosyl-DNA phosphodiesterase 1 (TDP1): qHTS in cells in presence of CPT; chicken DT40 Tdp1-/-;hTDP1 cells + 20 nM CPT, ATP luminescence, 48 h; hit rate 12% among 420,000; Potency, µM (titrated, usually from 46.2 µM), actives largely listed as inhibitors; note: nearly all actives have a fitted effect of over 55% in size
#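 Chicken DT40 Tdp1-/- cells complemented with human TDP1, 400 cells/well, exposed to compounds plus 20 nM camptothecin for at least 48 h at 37 C; viability read as ATP content by CellTiter-Glo luminescence.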
# IL-1B inflam inh – qHTS for Inhibitors of Inflammasome Signaling: IL-1-beta AlphaLISA Primary Screen; activity change, % at 57.5 µM; THP-1 LPS/ATP IL-1B secretion, AlphaLISA, 16 h; stronger effect = lower value; hit rate 4.7% among 360,000; in the data active = activity change below about -50%; inconclusive = mostly about -30% to -49%
#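 Secreted IL-1B measured by AlphaLISA bead assay after 16 h compound exposure of THP-1 cells; compounds (final up to 57.5 uM) added 1 h before LPS (250 ng/mL) and ATP (1.25 mM) stimulation; lower signal means less secretion.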
# HepG2 viability – qHTS for Inhibitors of TGF-b: Cytotox Counterscreen. Potency, µM (titrated, usually from 46.1 µM), most hits filed as cytotoxic. HepG2 CAGA-GFP viability, ATP luminescence, 18 h. hit rate 0.76% among 410,000
#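 HepG2 CAGA-GFP cells (1000/well, DMEM with 1% FBS) received compound, then TGF-beta at 500 pg/mL final, and were incubated 18 hours at 37 degrees C. Viability was read by CellTiter-Glo luminescence. Media-only wells were set as complete cell-killing and DMSO as no toxicity.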
# A number is an active result; - = inactive; ? = inconclusive; . = not tested or not shown; [ ] = another dose, or the depositor's remark. Most compounds without a hit are left out; they make up all but 18% or so of the library. Unless noted, calls come from the whole dose curve; as a rule, active = well fitted curve in the direction sought with a large enough effect; inconclusive = small, poorly fitted or top-dose-only effect, or another doubt; inactive = no such curve, though single readings can be large; an effect the other way counts as inactive or inconclusive.
SMILES,TDP1 block,TDP1 cell noCPT,TGFb inhibitor,TDP1 cell CPT,IL-1B inflam inh,HepG2 viability
CC(CC(=O)Nc1cccc(Cl)c1)c1ccccc1 (centres undefined),-,?,-,?,-72,-
Nc1c(C(=O)N/N=C/c2ccc(Cl)cc2)cnn1-c1ccccc1,.,-,-,-,-,-
O=C(COC(=O)COc1ccccc1)NCCC1=CCCCC1,-,-,-,-,-,-
CC(CC(=O)Nc1ccc2c(c1)c(=O)n(C)n2-c1ccccc1F)c1ccccc1 (centres undefined),.,5.8µM,-,6.5µM,-,-
O=C(Nc1nc(-c2cc3ccccc3o2)cs1)c1ccc(S(=O)(=O)N2CCCC2)cc1,-,2.3µM,-,16µM,-,-
NC(=O)C1CCN(C2=C(NS(=O)(=O)c3ccc(Br)cc3)C(=O)c3ccccc3C2=O)CC1,.,18.4µM,?,23.1µM,-,-
CC1=CC(=O)C=C(C)C1=NOC(=O)/C=C\c1ccccc1,-,-,-,16.4µM,-,-
O=C(c1cccc(-c2cncc3nccn23)c1)N1CCOCC1,.,-,-,-,-,-
COc1ccc(-c2cn(-c3ccccc3)c(=S)[nH]2)cc1OC,.,-,-,-,-,-
CC(=O)Nc1ccc(CN(C)c2c(C)nc3ccc(C(=O)N(C)Cc4ccccc4)cn23)cc1,.,16.4µM,-,?,-,-
O=c1cc(-c2ccccc2Cl)oc2c(NS(=O)(=O)c3ccccc3OC(F)(F)F)ccc(O)c12,.,?,?,21µM,-,-
CCCCCCn1c(=O)c(-c2ccccc2)c(O)c2ccccc21,-,-,-,-,-,-
CC(C)=CCc1cc([C@@H]2CC(=O)c3ccc(O)c(CC=C(C)C)c3O2)ccc1O,.,?,13µM,?,-,-
CCn1cc(Br)c(C(=O)Nc2sc3c(c2C(N)=O)CCCC3)n1,-,-,-,-,-,-
CCC1NC(=O)c2cccnc2-n2c1nc1ccc(F)cc1c2=O (centres undefined),.,-,-,-,-,-
COC(=O)[C@]1(Cc2ccccc2)N[C@H](CN(C)C(=O)Nc2ccc(OC)cc2)[C@@H]2C(=O)N(C)C(=O)[C@@H]21,-,-,-,-,-,-
C=CCn1c(=O)/c(=C/c2ccc(F)cc2)s/c1=C(\C#N)c1nnc2n1CCCCC2,-,16.4µM,-,23.1µM,-67.1,-
COc1cccc(CNC(=O)Cc2ccc(NC(=O)N3CCCCc4ccccc43)cc2)c1OC,-,18µM,-,-,.,-
COc1ccc(-c2noc(CN(C)Cc3ccccc3)n2)cc1,.,18µM,-,-,-,-
COc1ccccc1CNc1nc(NC(C)C)nc2cc(-c3ccccc3)sc12,.,4.1µM,?,2.6µM,-115,13µM
CCN(CC)c1ccc(-c2nc(-c3ccccn3)no2)cc1[N+](=O)[O-],-,16µM,-,-,.,-
O=C(c1ccco1)N1CCN(c2ncnc3c(-c4ccc(Cl)cc4)nsc23)CC1,-,-,-,-,-,-
CC(Nc1nc(-c2ccc(F)cc2)cs1)c1nc2cc(Cl)c(N3CCCCC3)cc2n1CCCO (centres undefined),.,5.8µM,?,7.3µM,-,-
CN(Cc1ccccc1)Cc1c[nH]c2ccccc12,-,20.6µM,-,5.8µM,?,-
Cc1c(C(O)(c2ccccc2)c2ccccc2)[n+]2ccccc2n1C,-,.,.,.,.,.
SMILES,TDP1 block,TDP1 cell noCPT,TGFb inhibitor,TDP1 cell CPT,IL-1B inflam inh,HepG2 viability
CN(C)C(=O)n1nnnc1Cc1ccc(-c2ccccc2)cc1,-,.,.,.,.,.
CN(C)CC(C)(C)CNC(=O)c1cnn(-c2ncc3c(n2)-c2ccccc2CC3)c1-c1ccco1,.,?,.,-,.,.
CC(C)C1CC(CCNCc2ccc(N(C)C)cc2)(c2ccccc2)CCO1 (centres undefined),-,7.3µM,?,7.3µM,-100,-
CC(C)(CNC(=O)COc1ccccc1Cc1ccccc1)N1CCOCC1,-,?,-,?,-59,-
CC(C)CC1C(=O)N(Cc2cn(CCC3OCCCO3)nn2)CCS(=O)(=O)N1Cc1ccc(-c2ccc(F)cc2)cc1 (centres undefined),.,?,?,?,-,-
Cn1c(SCc2ccc(Br)cc2)nc2c([nH]c3ccccc32)c1=O,-,-,-,-,.,-
COCCn1c(-c2ccc(Br)cc2)nc2oc3cc(OC)ccc3c(=O)c2c1=O,-,?,-,?,-,-
COc1ccc(NC(=O)CN2C(=O)C(C)Oc3ccccc32)c(OC)c1 (centres undefined),-,?,-,-,-,-
O=C1CCCC2=C1C1(CCSC1)N=C(Nc1nc3ccccc3o1)N2 (centres undefined),-,.,.,.,.,.
Cc1nnc(NC(=O)CCS(=O)(=O)c2ccccc2)s1,-[0.0935 µM],?,-,16.4µM,-92.8,-
CCCCN(C)CCNC(=O)CCn1nc(-c2ccc(C)cc2)ccc1=O,.,-,-,21µM,-,-
CCCCCCn1c(=O)[nH]c2c(c1=O)CCC2,.,-,-,-,-,-
Cc1onc(-c2c(F)cccc2Cl)c1C(=O)OCn1nnc2ccccc2c1=O,-,23µM,-,?,-,-
O=C(N/N=C/c1cc([N+](=O)[O-])ccc1O)C1CCCCC1,-,4.6µM,-,5.2µM,-,-
Cc1cccc(/C=C2/Sc3ccc(C(=O)NCCN4CCCC4)cc3NC2=O)c1,-,23µM,?,?,?,-
COc1ccc(C2C(C#N)=C3NC(=O)c4c(sc5c4CCCCC5)N3C3=C2C(=O)CC(C)(C)C3)cc1 (centres undefined),-,23µM,-,16µM,-,-
CCOC(=O)c1ccc(CN(Cc2ccc(Br)cc2)S(=O)(=O)c2cccc(Cl)c2C)cc1,-,?,-,?,.,-
COc1cc(C2c3c(-c4cc(C)ccc4O)n[nH]c3C(=O)N2CCCO)ccc1OCCC(C)C (centres undefined),-,29µM,?,?,.,-
CN(C)S(=O)(=O)N1CCCC(C(=O)c2ccc(-c3ccccc3)c(F)c2)C1 (centres undefined),.,14.6µM,-,16.4µM,-,-
COc1ccc(OC(C)C(=O)NC2CCCCCC2)cc1 (centres undefined),.,-,-,-,-,-
CC[C@@H](CO)NCCN[C@@H](CC)CO,.,-,.,-,.,.
Cc1ccc(-n2c(=O)c3c(cnn3C)n(CC(=O)Nc3cccc(C)c3)c2=O)cc1,-,?,-,-,.,-
O=C(CNC(=O)c1ccccc1F)N/N=C/c1cc(Br)ccc1OC(=O)/C=C/c1ccco1,-,5.17µM,-,3.66µM,-,-
COc1ccc(/C=C2\CCC(C3CCCC3)C2=O)cc1Cn1cccn1 (centres undefined),-,?,-,18µM,-80,-
